Results as given in ChEMBL document CHEMBL3433997, “St. Jude Leishmania screening dataset” (2016).
Where “and” joins values, the source holds several entries; their conditions need not be identical. Equal entries are not always repeated.

Assays:
Assay type in all cases: functional
[1] = molecular target: Solute carrier family 2, facilitated glucose transporter member 1 (Homo sapiens) (UniProt P11166); assay: ST_JUDE_LEISH: Cytotoxicity at 2uM final concentration against transgenic Leishmania Mexicana promastigotes LmGLUT1 that are glucose transport deficient and complemented with the human glucose transporter GLUT1. Activity is measured by DNA content using SYBR green in vitro
[2] = molecular target: Hexose transporter 1 (Plasmodium falciparum) (UniProt O97467); assay: ST_JUDE_LEISH: Cytotoxicity at 2uM final concentration against transgenic Leishmania Mexicana promastigotes LmPfHT that are glucose transport deficient and complemented with the Plasmodium falciparum hexose transporter. Activity is measured by DNA content using SYBR green in vitro
[3] = molecular target: Glucose transporter (Leishmania mexicana) (UniProt O61059); assay: ST_JUDE_LEISH: Cytotoxicity at 2uM final concentration against transgenic Leishmania Mexicana promastigotes LmGT2 that are glucose transport deficient and complemented with the L. Mexicana glucose transporter 2. Activity is measured by DNA content using SYBR green in vitro

Chain of Solute carrier family 2, facilitated glucose transporter member 1 (Homo sapiens) (P11166 whole entry): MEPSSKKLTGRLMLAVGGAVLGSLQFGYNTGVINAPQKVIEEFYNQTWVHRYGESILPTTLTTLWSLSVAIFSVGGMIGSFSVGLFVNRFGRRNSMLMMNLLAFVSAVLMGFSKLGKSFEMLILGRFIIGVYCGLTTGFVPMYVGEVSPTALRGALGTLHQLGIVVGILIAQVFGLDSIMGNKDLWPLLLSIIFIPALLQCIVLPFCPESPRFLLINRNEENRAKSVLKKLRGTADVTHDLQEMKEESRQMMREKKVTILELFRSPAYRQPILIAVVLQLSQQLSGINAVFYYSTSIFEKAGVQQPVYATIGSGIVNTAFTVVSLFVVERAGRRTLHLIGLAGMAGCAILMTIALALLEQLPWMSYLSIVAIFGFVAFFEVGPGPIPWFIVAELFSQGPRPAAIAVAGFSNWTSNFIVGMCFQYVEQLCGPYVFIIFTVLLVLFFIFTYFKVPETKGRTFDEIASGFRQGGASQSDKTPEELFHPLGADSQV

SMILES	inhibition [1]	inhibition [2]	inhibition [3]
Cc1ccc(-c2nnc3c4ccccc4c(C)nn23)cc1S(=O)(=O)N1CCN(CCO)CC1	0.38%	0.96%	-0.93%
COc1cc2c(OC)cccc2cc1CNCCCCCCNCc1cc2cccc(OC)c2cc1OC	0.11%	6.08%	-0.11%
CCCc1cc(Cc2cnc(N)nc2N)cc(CCC)c1OC	4.11%	1.27%	-2.49%
COc1ccc(NC(=O)Nc2ccc(Nc3nc(C)cc(N(C)C)n3)cc2)cc1	2.57%	3.61%	4.41%
O=C(NCCCCN1CCC(c2ccc3ccccc3c2O)CC1)c1ccc(NC(=O)c2ccc(Cl)cc2)cc1	-0.08%	1.46%	0.92%
O=C(NCCCN1CCOCC1)c1cccc(Nc2nccc(Nc3ccc(Oc4ccccc4)cc3)n2)c1	2.39%	-0.18%	-0.86%
N=c1c2nc(-c3c(F)cccc3Cl)[nH]c(=O)c2[nH]c(=O)n1-c1ccccc1	2.91%	11.5%	3.34%
CCOc1cc(C(=O)Nc2ccc(-c3nc4ccccc4[nH]3)cc2)cc(OCC)c1OCC	7.99%	5.32%	2.55%
COc1c(Br)cc(Br)cc1-c1ccc(CN2C3CCCC2CCC3)[nH]1	4.44%	7.84%	2.48%
C=C[C@H]1CN2CC[C@H]1C[C@H]2[C@H](O)c1ccnc2ccc(OC)cc12	7.23% and -4.42% and 0.77%	6.11% and -3.17% and 2.26%	-0.01% and 5.72% and -2.15%
C1=CN(Cc2ccccc2)C=CC1=C1C=Nc2ccccc21	12.1%	10.4%	8.71%
Cc1nc2ccccn2c1C1(O)C(=O)Nc2c(Cl)cc(Cl)cc21 (centres undefined)	5.72%	4.95%	2.71%
O=C(CN1CCC(NCc2cnc(-c3ccc(Cl)cc3)[nH]2)CC1)N1CCc2ccccc21	-1.03%	0.65%	0.77%
